Source: paper PMC5540273 (PLoS ONE, 2017)

tested on: PIK3CA; details: concentration: 1 μM, replicates: in singlicate; n = 1
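Also: KINOMEscan kinase panel screen.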

Compound	%Inh [%]
N#Cc1ccc(-c2cc(-c3c[nH]nc3-c3ccccn3)ccn2)cc1 [GW693028]	0
NS(=O)(=O)CCc1cccc(Nc2nccc(-c3c(-c4cccc(NC(=O)c5c(F)cccc5F)c4)nn4ccccc34)n2)c1 [GSK336735]	0
Cc1ccc(C(=O)NCC(N)=O)cc1-n1c(C)cc(OCc2ccc(F)cc2F)c(Br)c1=O	0
O=C1Cc2cc(Nc3nc(NCc4cccc(S(=O)(=O)C(F)(F)F)c4)ncc3C(F)(F)F)ccc2N1	0
O=c1cc(N2CCOCC2)nc2n(Cc3cccc4ccccc34)ccn12 [GSK2333389]	0
Fc1ccc(-c2ncn(CCCN3CCOCC3)c2-c2cccnc2)cc1 [SB-211743]	10
Cc1cccc(Cn2ccn3c(=O)cc(N4CCOCC4)nc23)c1 [GSK2297542]	12
COc1ccc(Nc2nccc(N3CCC(NC(=O)Nc4cccc(C(C)=O)c4)C3)n2)cc1 (stereo not drawn) [GSK1379731]	0
Cc1ccc(NC(=O)c2ccnc(N3CCN(C)CC3)c2)cc1-c1ccc(C(=O)NCC2CC2)cc1 [GW775604]	0
O=C(c1ccc(-c2cc(-c3c[nH]nc3-c3ccccn3)ccn2)cc1)N1CCOCC1 [GW812171]	29
COC(=O)Nc1nc2cc(Oc3ccc(NC(=O)Nc4cc(F)ccc4F)cc3)ccc2[nH]1.Cl [GW701424]	0
c1ccc(-c2n[nH]cc2-c2ccnc3ccccc23)nc1 [GW271431]	0
CN1c2ccc(CNc3ccc(F)cc3)cc2-c2c(cnn2C)S1(=O)=O	0
CC(C)(C)n1cnc2c(N)ncnc21 [SKF-97359]	0
Cc1nnc(-c2ccc3occ(-c4ccc(C(C)O)cc4)c3c2)o1 (stereo not drawn)	9
Cc1nnc(-c2ccc3ncc(-c4ccc(S(C)=O)cc4)n3c2)o1 (stereo not drawn)	3
Nc1nccc(-c2c(-c3ccc(F)cc3)ncn2C2CCN(CC(F)(F)F)CC2)n1 [SB-236560]	0
O=c1cc(N2CCOCC2)nc2n(Cc3cccc(Cl)c3Cl)c(C3CC3)nn12 [GSK2358994]	8
O=C(NCCCN1CCOCC1)c1cccc(Nc2nccc(Nc3ccc(Oc4ccccc4)cc3)n2)c1 [GW663929]	12
CSc1ccc(-c2cc3ncnc(SCC(=O)O)c3s2)cc1	0
CN(C(=O)c1ccc(-c2cc(-c3c[nH]nc3-c3ccccn3)ccn2)cc1)C1CCOCC1 [GW810083]	0
CCc1ccnc(/C=C/c2n[nH]c3cc(Sc4ccccc4C(=O)NC)ccc23)c1	0

tested on: PIK3CB; details: concentration: 1 μM, replicates: in singlicate; n = 1

Compound	%Inh [%]
Cc1cccc(-c2nc(Nc3ccc4ncsc4c3)c3ccccc3n2)n1 [GW867588]	0
CCc1nc(-c2cccc(C)c2)c(-c2ccnc(NCc3ccccc3)c2)s1	16
COc1cc2ncn(-c3cc(OCc4sccc4Cl)c(C(N)=O)s3)c2cc1OC [GSK448459]	0
Cc1c2ccc(N(C)c3ccnc(Nc4cccc(S(N)(=O)=O)c4)n3)cc2nn1Cc1ccccc1.Cl.Cl [GW787226]	0
Nc1nc(-c2ccc3c(N)n[nH]c3c2)cc(N2CCCC2)n1 [GSK2227430]	0
COCCNC(=O)c1ccc(-c2cc(C(=O)NC3CC3)cc(F)c2C)cc1 [GW868318]	49
COc1ccc(Nc2nccc(N3CCC(NC(=O)Nc4cc(C)ccc4C)C3)n2)cc1 (stereo not drawn) [GSK1379741]	0
COc1ccc(CNC(=O)NC2CCN(c3ccnc(Nc4ccc(OC)cc4)n3)C2)cc1 (stereo not drawn) [GSK1379727]	0
COc1ccc(Nc2ncc(C#N)c(Nc3ccccc3C(N)=O)n2)cc1N1CCN(C)CC1.Cl [GSK1558669]	0
O=c1cc(N2CCOCC2)nc2n(Cc3cccc(C(F)(F)F)c3)ccn12 [GSK2297543]	96.5
NS(=O)(=O)c1cccc(-c2ccc3nccc(-c4cccc(S(N)(=O)=O)c4)c3c2)c1 [GW867253]	24
c1ccc(-c2cc(-c3c[nH]nc3-c3ccccn3)ccn2)cc1 [GW576604]	0
Cc1nnc(-c2ccc(C)c(-c3ccc(C(=O)Nc4ccc(NS(C)(=O)=O)cc4)cc3)c2)o1 [GW702865]	0
N#Cc1ccc(-c2cc(-c3c[nH]nc3-c3ccccn3)ccn2)cc1 [GW693028]	0
NS(=O)(=O)CCc1cccc(Nc2nccc(-c3c(-c4cccc(NC(=O)c5c(F)cccc5F)c4)nn4ccccc34)n2)c1 [GSK336735]	0
Cc1ccc(C(=O)NCC(N)=O)cc1-n1c(C)cc(OCc2ccc(F)cc2F)c(Br)c1=O	0
O=C1Cc2cc(Nc3nc(NCc4cccc(S(=O)(=O)C(F)(F)F)c4)ncc3C(F)(F)F)ccc2N1	0
O=c1cc(N2CCOCC2)nc2n(Cc3cccc4ccccc34)ccn12 [GSK2333389]	99.7

Compound	%Inh [%]
Fc1ccc(-c2ncn(CCCN3CCOCC3)c2-c2cccnc2)cc1 [SB-211743]	0
Cc1cccc(Cn2ccn3c(=O)cc(N4CCOCC4)nc23)c1 [GSK2297542]	100
COc1ccc(Nc2nccc(N3CCC(NC(=O)Nc4cccc(C(C)=O)c4)C3)n2)cc1 (stereo not drawn) [GSK1379731]	0
Cc1ccc(NC(=O)c2ccnc(N3CCN(C)CC3)c2)cc1-c1ccc(C(=O)NCC2CC2)cc1 [GW775604]	0
O=C(c1ccc(-c2cc(-c3c[nH]nc3-c3ccccn3)ccn2)cc1)N1CCOCC1 [GW812171]	0
COC(=O)Nc1nc2cc(Oc3ccc(NC(=O)Nc4cc(F)ccc4F)cc3)ccc2[nH]1.Cl [GW701424]	0
c1ccc(-c2n[nH]cc2-c2ccnc3ccccc23)nc1 [GW271431]	0
CN1c2ccc(CNc3ccc(F)cc3)cc2-c2c(cnn2C)S1(=O)=O	0
CC(C)(C)n1cnc2c(N)ncnc21 [SKF-97359]	0
Cc1nnc(-c2ccc3occ(-c4ccc(C(C)O)cc4)c3c2)o1 (stereo not drawn)	18
Cc1nnc(-c2ccc3ncc(-c4ccc(S(C)=O)cc4)n3c2)o1 (stereo not drawn)	64
Nc1nccc(-c2c(-c3ccc(F)cc3)ncn2C2CCN(CC(F)(F)F)CC2)n1 [SB-236560]	18
O=c1cc(N2CCOCC2)nc2n(Cc3cccc(Cl)c3Cl)c(C3CC3)nn12 [GSK2358994]	100
O=C(NCCCN1CCOCC1)c1cccc(Nc2nccc(Nc3ccc(Oc4ccccc4)cc3)n2)c1 [GW663929]	18
CSc1ccc(-c2cc3ncnc(SCC(=O)O)c3s2)cc1	0
CN(C(=O)c1ccc(-c2cc(-c3c[nH]nc3-c3ccccn3)ccn2)cc1)C1CCOCC1 [GW810083]	0
CCc1ccnc(/C=C/c2n[nH]c3cc(Sc4ccccc4C(=O)NC)ccc23)c1	0
